In the supplement of paper PMC7695840:
Where a name gives a salt, the structure may show the parent alone.

system: Staphylococcus aureus MW2 (mecA+); assay: normalized DsRed fluorescence (growth of mecA+ strain) (fraction of control range); higher = more growth of mecA+ strain; conditions: compound concentration: 150 uM; cefoxitin: subinhibitory; fluorescent label: DsRed
Procedure, shortened: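 Pre-induced S. aureus MW2 cells carrying the gene (DsRed) and deletion cells lacking it (GFP) were combined 1:1 in LB containing a subinhibitory antibiotic dose set each day, then dispensed at 5 µL/well onto 150 μM compound (1.5% DMSO) in 1536-well plates as a single replicate. After 20 h at 37 °C and 90% humidity without shaking, DsRed (540/590) and GFP (485/520) were read. Each channel was scaled per plate between the medians of the single-strain controls, and plates with high untreated ratios and rows with DsRed/GFP >10 were excluded.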

SMILES	normalized DsRed fluorescence
COC(=O)C1=C(C)NC(C)=C(C(=O)OC)C1c1ccccc1[N+](=O)[O-]	0.832
O=S(=O)(O)CCS	0.565
CNS(=O)(=O)Cc1ccc2[nH]cc(CCN(C)C)c2c1	0.758
CCOC(=O)[C@H](CCc1ccccc1)N[C@H]1CS[C@H](c2cccs2)CN(CC(=O)O)C1=O [Temocapril HCl]	0.936
Cc1cn[nH]c1	0.838
Nc1c2c(nc3ccccc13)CCCC2	0.996
CCCNCC(O)COc1ccccc1C(=O)CCc1ccccc1 (stereo not given)	1.05
Cc1cc(C#N)cc(C)c1Oc1nc(Nc2ccc(C#N)cc2)nc(N)c1Br [Etravirine (TMC125)]	0.589
CNC(=C[N+](=O)[O-])NCCSCc1ccc(CN(C)C)o1	0.742
CN1C2=CC(=O)/C(=N\NC(N)=O)C=C2CC1S(=O)(=O)O (stereo not given) [Carbazochrome sodium sulfonate]	0.676
Cc1ncc([N+](=O)[O-])n1CC(C)O (stereo not given) [Secnidazole (Flagentyl)]	0.482
CC(C)(C)NC(=O)[C@H]1CC[C@H]2[C@@H]3CC[C@H]4NC(=O)C=C[C@]4(C)[C@H]3CC[C@]12C	0.691
CCCN(CCC)S(=O)(=O)c1ccc(C(=O)O)cc1	0.343
CO[C@H]1C[C@@H]2CC[C@@H](C)[C@@](O)(O2)C(=O)C(=O)N2CCCC[C@H]2C(=O)O[C@H]([C@H](C)C[C@@H]2CC[C@@H](OCCO)[C@H](OC)C2)CC(=O)[C@H](C)/C=C(\C)[C@@H](O)[C@@H](OC)C(=O)[C@H](C)C[C@H](C)/C=C/C=C/C=C/1C [Everolimus (RAD001)]	1.72
CNCCC(Oc1ccc(C(F)(F)F)cc1)c1ccccc1 (stereo not given)	1.27
NC(=O)c1ncn([C@@H]2O[C@H](CO)[C@@H](O)[C@H]2O)c1N [Acadesine]	0.776
CN(C)CCOc1ccc(/C(=C(/CCCl)c2ccccc2)c2ccccc2)cc1	0.0394
CC#CCn1c(N2CCC[C@@H](N)C2)nc2c1c(=O)n(Cc1nc(C)c3ccccc3n1)c(=O)n2C	0.667

SMILES	normalized DsRed fluorescence
CC(=O)O[C@]1(C(C)=O)CC[C@H]2[C@@H]3C=C(Cl)C4=CC(=O)CC[C@]4(C)[C@H]3CC[C@@]21C	0.594
C[C@@H]1[C@H](O)[C@@H](C)/C=C/C=C/C=C/C=C/C=C/C=C/C=C/[C@H](O[C@@H]2O[C@H](C)[C@@H](O)[C@H](N)[C@@H]2O)C[C@@H]2O[C@](O)(C[C@@H](O)C[C@@H](O)[C@H](O)CC[C@@H](O)C[C@@H](O)CC(=O)O[C@H]1C)C[C@H](O)[C@H]2C(=O)O	0.735
O=C(O)CCNC(=O)c1ccc(/N=N/c2ccc(O)c(C(=O)O)c2)cc1	0.891
CCOC(=O)[C@H](CCc1ccccc1)N[C@H]1CCc2ccccc2N(CC(=O)O)C1=O	1.44
O=C1C(CC[S+]([O-])c2ccccc2)C(=O)N(c2ccccc2)N1c1ccccc1 (stereo not given)	0.445
CC(=O)OCC(=O)[C@@]1(O)CC[C@H]2[C@@H]3CCC4=CC(=O)CC[C@]4(C)[C@H]3[C@@H](O)C[C@@]21C	0.595
Nc1c(Br)cc(Br)cc1CN[C@H]1CC[C@H](O)CC1 [Ambroxol HCl]	0.849
Cc1cc(O)cc(C)c1Cl	0.544
CC1(C)O[C@@H]2C[C@H]3[C@@H]4CCC5=CC(=O)C=C[C@]5(C)[C@@]4(F)[C@@H](O)C[C@]3(C)[C@]2(C(=O)CO)O1	0.613
N[C@@H](CC(=O)N1CCn2c(nnc2C(F)(F)F)C1)Cc1cc(F)c(F)cc1F	0.577
CCOC(=O)[C@H](CCc1ccccc1)N[C@@H](C)C(=O)N1Cc2cc(OC)c(OC)cc2C[C@H]1C(=O)O [Moexipril HCl]	0.48
C=C(c1ccc(C(=O)O)cc1)c1cc2c(cc1C)C(C)(C)CCC2(C)C [Bexarotene]	0.742
Clc1ccc(C(c2ccccc2Cl)C(Cl)Cl)cc1 (stereo not given)	0.731
C[C@@H]1O[C@@H](OC[C@H]2O[C@@H](Oc3c(-c4ccc(OCCO)c(OCCO)c4)oc4cc(OCCO)cc(O)c4c3=O)[C@H](O)[C@@H](O)[C@@H]2O)[C@H](O)[C@H](O)[C@H]1O [Troxerutin]	0.471
NC[C@H](O)c1ccc(O)c(O)c1	1.06
CCN(CCCCOC(=O)c1ccc(OC)c(OC)c1)C(C)Cc1ccc(OC)cc1 (stereo not given)	0.559
C[C@H]1[C@H](NC(=O)/C(=N\OC(C)(C)C(=O)O)c2csc(N)n2)C(=O)N1S(=O)(=O)O [Aztreonam (Azactam, Cayston)]	1.17
